From PubChem BioAssay come the findings set out here.

Each structure is given as a SMILES string.

For this assay, the target named is Fibroblast growth factor 10 (Homo sapiens) (UniProt O15520). The assay can be described thus: compounds binding fibroblast growth factor 10 – biochemical, small-molecule microarray, 635 nm fluorescence, primary screen (AID 1102). The conditions noted are these: FGF10 binding, fluorescence 635 nm, higher = more signal.
Chain of Fibroblast growth factor 10 (Homo sapiens) (O15520 whole entry, looked up): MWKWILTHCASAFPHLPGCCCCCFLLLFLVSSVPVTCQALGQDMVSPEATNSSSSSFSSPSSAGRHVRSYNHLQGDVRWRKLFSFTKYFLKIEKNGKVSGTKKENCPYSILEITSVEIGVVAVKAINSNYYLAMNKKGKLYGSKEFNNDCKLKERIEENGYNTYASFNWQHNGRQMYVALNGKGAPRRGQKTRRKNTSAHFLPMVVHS
`COc1ccc([Si](C)(C)[C@@H]2[C@@H](CC(=O)N3CCC[C@H]3CO)O[C@]3(C(=O)N(C)c4c(Br)cc(C)cc43)[C@H]2C)cc1` returned a composite z-score of 0.801.

In turn, `CN(C)CCCCCCNC(=O)[C@H]1C[C@H]2C(=O)N[C@@H](CCCCN)C(=O)N2[C@H]1c1ccc(O)cc1` yielded a composite z-score of 1.29.

Take `COCC(=C=CC[C@H](O)c1ccc(OCCO)cc1)C[C@H](O)c1cc(Cl)cc(Cl)c1O`: the composite z-score was determined as 1.55.

In turn, `COc1cc(C(O)C2C=CC3C(=O)N(c4ccccc4)C(=O)C3N2Nc2ccc(C#N)cc2)cc(OC)c1OC` (stereo not given) displayed a composite z-score of 1.17.

For `N#Cc1ccc(NN2C(C(O)c3ccc([N+](=O)[O-])cc3)C=CC3C(=O)N(c4ccccc4)C(=O)C32)cc1` (stereo not given), the composite z-score was 0.626.

Turning to `CC(=O)NCCCC[C@@H]1NC(=O)[C@@H]2C[C@H](C(=O)NCCCCCCNC(=O)CS)[C@H](c3ccc(O)cc3)N2C1=O`, the composite z-score is -0.37.

In the case of `CCOC(=O)C[C@H]1[C@H](OC(=O)Cc2ccc3c(c2)OCO3)[C@@H](NC(=O)c2ccc(-c3ccccc3)cc2)c2cc(OCCCO)ccc2N1C(=O)c1ccccc1`, the composite z-score was 0.602.

In the case of `O=C1O[C@@H](c2ccccc2)[C@@H](c2ccccc2)N2[C@@H](c3ccccc3OCCO)[C@]3(C(=O)Nc4ccc(C#CC5(O)CCCCCC5)cc43)[C@@H](C(=O)Nc3nc4ccccc4s3)[C@H]12`, the composite z-score came to 0.68.

`Cc1ccccc1C(O)C1C=CC2C(=O)N(C)C(=O)C2N1N1CCCCC1` (stereo not given): the composite z-score was found to be 0.975.

`COCCOC(=O)N1C(=O)[C@@]2(c3ccccc31)[C@H](C(=O)Nc1nc3ccccc3s1)[C@H]1C(=O)O[C@H](c3ccccc3)[C@H](c3ccccc3)N1[C@@H]2c1ccc(OCCO)cc1` came in with a composite z-score of 1.26.
